From PubChem BioAssay AID602122 (National Center for Advancing Translational Sciences (NCATS), 2011)
Activity calls are given as the source filed them.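 The calls were made as follows: active = translocation seen by eye under the microscope after immunostaining of patient fibroblasts; inconclusive = translocation result judged unclear; inactive = no translocation seen.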

biological target: Lysosomal alpha-glucosidase (Homo sapiens) (UniProt P10253); assay: qHTS for Activators of Human alpha-Glucosidase as a Potential Chaperone Treatment of Pompe Disease: Fibroblast Translocation; conditions: Pompe patient fibroblasts, GAA immunostaining lysosomal translocation, 6 d
From the text: Alpha-glucosidase is responsible for hydrolysis of terminal, non-reducing 1,4-linked alpha-D-glucose residues with release of alpha-D-glucose. It is a lysosomal hydrolase that is required for the degradation of a small percentage (1-3%) of cellular glycogen in human. Deficiency of this enzyme results in glycogen-storage disease type II (GSDII), also referred to as Pompe disease, an autosomal recessive disorder. Structurally normal glycogen is accumulated in lysosomes and cytoplasm in affected patients, primarily in muscle tissues. Excessive glycogen storage within lysosomes may interrupt normal functioning of other organelles and leads to cellular injury. In turn, this leads to enlargement and dysfunction of the entire organ involved (eg, cardiomyopathy and muscle weakness). It has reported that the improper folding and trafficking of alpha-glucosidase resulting from the genetic mutations may account for a significant number of Pompe patients. […] We optimized this alpha-glucosidase assay in 1536-well plate format for identifying the novel small molecule inhibitors with the structures other than the sugar analogs in order to develop the new pharmacological chaperones. Validated hits were tested in this fibroblast translocation assay that measures fluorescence through immunostaining Pompe patient derived fibroblasts. NIH Chemical Genomics Center [NCGC] […]

**Q.** With `CCCN1CNc2c(c(=O)[nH]c(=S)n2Cc2ccc(OC)c(OC)c2)C1` as the compound, how does the outcome read?
**A.** active; yes
